# Reference: PubChem BioAssay (Tox21)
# A number with no mark means an inactive call. Records with an inconclusive call do not appear. Entries that show only a call come without a potency. Calls of active or inactive are those of the source. Unless noted, calls come from the whole dose curve; as a rule, active = well fitted curve in the direction sought with a large enough effect in the repeat runs; inconclusive = weak or mixed curves; inactive = no such curve, though single readings can be large; an effect the other way counts as inactive or inconclusive.
# How the values were obtained:
# [1] = qHTS RealTime-Glo MT Cell Viability Assay in HEK293 cells - 24 hour (AID 1224886); note: nearly all actives have a fitted effect of over 50% in size; note: potency is the fitted concentration of half-maximal effect
# In short: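 Assay medium contained NanoLuc luciferase plus cell-permeant prosubstrate, added with HEK293 cells at 600 cells/well. After 5 h at 37 C/5% CO2 compounds were added; plates stayed at 37 C for 40 h with serial luminescence reads.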
# [2] = qHTS RealTime-Glo MT Cell Viability Assay in HEK293 cells - 8 hour (AID 1224887); note: top concentration of the series differs between compounds; nearly all actives have a fitted effect of over 50% in size
# In short: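 Viable HEK293 cells reduce a cell-permeant prosubstrate; the product diffuses out and is consumed by NanoLuc in the medium to give light. Compounds went in after a 5 h incubation and plates were read over the treatment course.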
# [3] = A CellTox Green Cytotoxicity Assay to monitor cytotoxicity in HEK293 cells - 16 hour (AID 1224888); note: nearly all actives have a fitted effect of over 35% in size
# In short: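 Fluorescence intensity, read at 0, 8, 16, 24, 32 and 40 h of compound treatment, reflected dye binding to DNA of dead HEK293 cells; compounds (23 nL, DMSO) were added 5 h after plating cells with reagent.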
# [4] = qHTS RealTime-Glo MT Cell Viability Assay in HepG2 cells - 0 hour (AID 1224889); note: nearly all actives have a fitted effect of over 50% in size
# In short: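 qHTS, HepG2, 600 cells/well, RealTime-Glo (NanoLuc + prosubstrate) added with cells; 5 h preincubation; DMSO compound addition; 37 C; luminescence at 0/8/16/24/32/40 h.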
# [5] = A CellTox Green Cytotoxicity Assay to monitor cytotoxicity in HepG2 cells - 8 hour (AID 1224890); note: nearly all actives have a fitted effect of over 45% in size; note: potency is the fitted concentration of half-maximal effect
# In short: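 Using 1536-well format, dye-containing HepG2 suspension was seeded, allowed 5 h at 37 C/5% CO2, dosed by pintool with compounds, positive and negative controls, and imaged for fluorescence across 40 h.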
# [6] = qHTS assay to identify small molecule antagonists of the estrogen receptor alpha (ER-alpha) signaling pathway using the BG1 cell line in the presence of 0.1 nM 17-beta-estradiol - cell viability counter screen (AID 1259241); note: nearly all actives have a fitted effect of over 40% in size
# In short: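 Estradiol-stimulated (0.1 nM) VM7Luc4E2 cells exposed to compounds 22 hr; viability measured by fluorescence of cleaved CellTiter-Fluor substrate after 30 min.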
# [7] = qHTS assay to identify small molecule antagonists of the androgen receptor (AR) signaling pathway using the MDA cell line in the presence of 0.5 nM R1881 - cell viability counter screen (AID 1259242); note: nearly all actives have a fitted effect of over 45% in size
# In short: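 Viability of MDA-kb2 cells was multiplexed with the luciferase AR readout; after 16 hr with compounds and R1881 at 0.5 nM final, CellTiter-Fluor fluorescence was recorded.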
# [8] = biological target: Estrogen receptor (Homo sapiens) (UniProt P03372); assay: qHTS assay to identify small molecule antagonists of the estrogen receptor alpha (ER-alpha) signaling pathway using the BG1 cell line in the presence of 0.1 nM 17-beta-estradiol (AID 1259244); note: nearly all actives have a fitted effect of over 50% in size
# In short: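 Estradiol at 0.1 nM (final) stimulates the endogenous ER-alpha of VM7Luc4E2 cells carrying an ERE-driven luciferase; compounds are co-incubated 22 h at 37C and luciferase output quantified by luminescence.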
# [9] = qHTS assay to identify small molecule HDAC inhibitors (AID 1259364); note: potency is the fitted concentration of half-maximal effect;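 note: wild-type HCT-116 cells with endogenous class I/II HDAC activity; nearly all actives have a fitted effect of over 45% in size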
# In short: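 Read-out: luminescence of HDAC-Glo I/II reagent, 30 min RT, reflecting class I/II deacetylase activity in whole HCT-116 cells pre-exposed 2 h to DMSO-dissolved compounds.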
# [10] = qHTS assay to identify small molecule HDAC inhibitors - cell viability counter screen (AID 1259365)
# In short: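 After overnight seeding at 1,500 cells per well, wild-type HCT-116 cultures took up compounds in DMSO for 2hr at 37 C. Viable cell content came from luminescence with CellTiter-Glo.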
# [11] = qHTS assay to identify small molecule agonists of the sonic hedgehog signaling (Shh) pathway - cell viability counter screen (AID 1259366); note: nearly all actives have a fitted effect of over 50% in size
# In short: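 Same-well cytotoxicity read. Gli1-Luc reporter 3T3 cells; compounds 24hr, 37C/5% CO2; CellTiter-Fluor fluorescence.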
# [12] = qHTS assay to identify small molecule antagonists of the sonic hedgehog signaling (Shh) pathway - cell viability counter screen (AID 1259367); note: nearly all actives have a fitted effect of over 55% in size
# In short: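 Using CellTiter-Fluor, viability of Gli1-Luc reporter 3T3 cells is read by fluorescence in the wells used for the Shh luciferase assay. Treatment lasts 23 hr with conditioned medium, then reagent 1 hr at 37C.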
# [13] = qHTS assay to identify small molecule agonists of the sonic hedgehog signaling (Shh) pathway (AID 1259368; calls by dose curve;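 note: NIH/3T3-derived 3T3Gli1-Luc cells carrying a stable Gli1-driven firefly luciferase reporter; series mostly up to about 92 µM; nearly all actives have a fitted effect of over 15% in size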)
# In short: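 A Gli1 transcriptional response element controlled firefly luciferase in 3T3Gli1-Luc cells. Compounds and a positive control were added 4 hr after plating, and cells were incubated a further 24 hr at 37 C before luminescence detection.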
# [14] = qHTS assay to identify small molecule antagonists of the sonic hedgehog signaling (Shh) pathway (AID 1259369; calls by dose curve; note: nearly all actives have a fitted effect of over 45% in size)
# In short: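 For antagonist detection, the reporter line received test compounds together with conditioned medium, incubated 24hr at 37 C, 5% CO2, then luminescence was recorded following 30min room-temperature luciferase reagent incubation.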
# [15] = biological target: Estrogen receptor beta (Homo sapiens) (UniProt Q92731); assay: qHTS assay to identify small molecule agonists of the estrogen receptor beta (ER-beta) signaling pathway (AID 1259377; active = well fitted activation curve with a large enough effect in the signal ratio in the repeat runs, not every such curve was filed as active; the % refers to the signal ratio)
# In short: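 Read-out: beta-lactamase FRET fluorescence. Cell line: ER-beta-UAS-bla HEK293T in 2% charcoal-stripped FBS. Exposure: 16 hr at 37C. Substrate step: 2 h at room temperature.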
# [16] = biological target: Estrogen receptor beta (Homo sapiens) (UniProt Q92731); assay: qHTS assay to identify small molecule antagonists of the estrogen receptor beta (ER-beta) signaling pathway (AID 1259378; active = well fitted inhibition curve with a large enough effect in the signal ratio in the repeat runs, not every such curve was filed as active; the % refers to the signal ratio)
# In short: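 Antagonist mode: compounds added to beta-lactamase reporter HEK293T ER-beta-UAS cells stimulated with E2 (1nM final), 16 hr at 37C. LiveBLAzer B/G FRET substrate, 2 hours room temperature, fluorescence read-out.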
# [17] = qHTS assay to identify small molecule agonists of the androgen receptor (AR) signaling pathway in the presence of an antagonist - cell viability counter screen (AID 1259379);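 note: MDA-kb2 human breast cancer cells carrying an MMTV luciferase reporter; series mostly up to about 92 µM; nearly all actives have a fitted effect of over 25% in size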
# In short: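 Seed MDA-kb2 at 3,000 cells/well; incubate 5 hr, 37C, 0% CO2. Add nilutamide to 3.0uM final, then pin compounds at 15 concentrations. Incubate 16 hr. Add CellTiter-Fluor at 15 hr, read fluorescence after 1 hr.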
# [18] = qHTS assay to identify small molecule agonists of the estrogen receptor beta (ER-beta) signaling pathway - cell viability counter screen (AID 1259380); note: nearly all actives have a fitted effect of over 30% in size
# In short: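 CellTiter-Glo read, 30 min RT, same wells as bla assay; cells ER-beta-UAS-bla HEK293T; 16 hr compound, 37C; medium 2% charcoal-stripped FBS.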
# [19] = biological target: Androgen receptor (Homo sapiens) (UniProt P10275); assay: qHTS assay to identify small molecule antagonists of the androgen receptor (AR) signaling pathway using the MDA cell line in the presence of 0.5 nM R1881 (AID 1259243); note: nearly all actives have a fitted effect of over 50% in size
# In short: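 Reporter cells cultured without CO2 receive test chemicals, then 0.5 nM R1881 final; after 16 hr at 37C, ONE-Glo is added and light output recorded.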
# [20] = qHTS assay to identify small molecule phospholipidosis (PLD) inducers (AID 1259344; active = well fitted curve in the direction sought with a large enough effect; an effect the other way counts as inactive or inconclusive)
# In short: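 Fluorescent phospholipid staining (LipidTOX Red) measured by automated microscopy in fixed HepG2 cells after 24 h treatment; nuclei counterstained with Hoechst 33342; amiodarone as reference inducer.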
# Sequence of Estrogen receptor (Homo sapiens) (P03372 whole entry, looked up): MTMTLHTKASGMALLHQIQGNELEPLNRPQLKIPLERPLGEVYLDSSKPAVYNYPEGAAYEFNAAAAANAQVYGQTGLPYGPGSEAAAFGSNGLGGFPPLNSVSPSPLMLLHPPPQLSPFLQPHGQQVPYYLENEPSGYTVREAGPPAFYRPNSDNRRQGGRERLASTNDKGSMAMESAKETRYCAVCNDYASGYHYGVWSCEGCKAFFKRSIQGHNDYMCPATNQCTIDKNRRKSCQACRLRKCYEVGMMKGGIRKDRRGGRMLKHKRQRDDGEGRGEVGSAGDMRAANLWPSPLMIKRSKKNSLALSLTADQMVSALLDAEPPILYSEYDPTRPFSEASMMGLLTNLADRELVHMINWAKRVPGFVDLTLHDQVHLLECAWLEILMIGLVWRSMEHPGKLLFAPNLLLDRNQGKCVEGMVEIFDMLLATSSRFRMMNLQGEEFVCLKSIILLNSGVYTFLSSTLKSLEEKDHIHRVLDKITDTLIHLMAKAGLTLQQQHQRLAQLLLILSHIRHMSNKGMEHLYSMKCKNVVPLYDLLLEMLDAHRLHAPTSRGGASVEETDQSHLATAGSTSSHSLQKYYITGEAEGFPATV
# Sequence of Estrogen receptor beta (Homo sapiens) (Q92731 whole entry, looked up): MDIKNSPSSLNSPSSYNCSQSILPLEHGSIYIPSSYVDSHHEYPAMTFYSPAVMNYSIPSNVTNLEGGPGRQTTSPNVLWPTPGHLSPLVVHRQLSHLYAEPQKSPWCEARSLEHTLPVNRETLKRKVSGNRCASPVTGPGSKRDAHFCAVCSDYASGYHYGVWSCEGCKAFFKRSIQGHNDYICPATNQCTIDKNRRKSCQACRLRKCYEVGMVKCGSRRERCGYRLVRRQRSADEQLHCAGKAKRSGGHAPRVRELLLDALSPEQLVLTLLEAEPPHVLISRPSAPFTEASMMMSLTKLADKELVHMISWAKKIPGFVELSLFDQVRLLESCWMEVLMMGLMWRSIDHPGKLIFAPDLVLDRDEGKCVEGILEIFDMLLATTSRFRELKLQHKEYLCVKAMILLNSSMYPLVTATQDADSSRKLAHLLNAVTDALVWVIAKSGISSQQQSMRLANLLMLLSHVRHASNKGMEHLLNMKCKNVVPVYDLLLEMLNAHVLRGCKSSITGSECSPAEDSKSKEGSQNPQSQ
# Sequence of Androgen receptor (Homo sapiens) (P10275 whole entry, looked up): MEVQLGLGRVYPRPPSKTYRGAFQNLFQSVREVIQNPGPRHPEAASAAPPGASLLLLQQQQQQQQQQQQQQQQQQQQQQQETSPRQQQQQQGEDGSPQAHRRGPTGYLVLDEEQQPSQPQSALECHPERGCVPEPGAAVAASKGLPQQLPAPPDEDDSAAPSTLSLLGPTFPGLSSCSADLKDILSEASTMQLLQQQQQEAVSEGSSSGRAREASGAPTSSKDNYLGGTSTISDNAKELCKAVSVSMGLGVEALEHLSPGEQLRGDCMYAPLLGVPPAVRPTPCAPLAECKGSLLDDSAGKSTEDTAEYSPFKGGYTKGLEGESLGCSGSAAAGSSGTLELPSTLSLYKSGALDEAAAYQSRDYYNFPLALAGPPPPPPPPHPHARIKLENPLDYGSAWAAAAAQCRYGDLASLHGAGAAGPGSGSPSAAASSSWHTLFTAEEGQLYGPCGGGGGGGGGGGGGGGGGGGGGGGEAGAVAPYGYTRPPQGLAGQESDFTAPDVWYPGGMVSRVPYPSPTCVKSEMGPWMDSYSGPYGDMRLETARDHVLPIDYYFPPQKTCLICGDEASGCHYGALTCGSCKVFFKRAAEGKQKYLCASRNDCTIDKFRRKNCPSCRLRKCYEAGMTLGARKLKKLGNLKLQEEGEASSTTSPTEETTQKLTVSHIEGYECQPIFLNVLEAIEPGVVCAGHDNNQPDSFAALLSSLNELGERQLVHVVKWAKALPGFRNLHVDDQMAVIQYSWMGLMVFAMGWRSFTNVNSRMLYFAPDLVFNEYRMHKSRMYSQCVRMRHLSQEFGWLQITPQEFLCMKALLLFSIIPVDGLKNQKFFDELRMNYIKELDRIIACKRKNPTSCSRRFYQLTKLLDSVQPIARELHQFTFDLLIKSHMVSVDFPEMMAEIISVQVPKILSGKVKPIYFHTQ
Compound,Potency [1],Potency [2],Potency [3],Potency [4],Potency [5],Potency [6],Potency [7],Potency [8],Potency [9],outcome [10],Potency [11],Potency [12],outcome [13],Potency [14],Potency [15],outcome [16],Potency [17],outcome [18],outcome [19],outcome [20]
CC(C)C(=O)c1ccccc1,inactive,inactive,inactive,inactive,inactive,inactive,inactive,inactive,inactive,inactive,inactive,inactive,inactive,inactive,inactive,inactive,inactive,inactive,,
FC(F)(F)/C(=N\OCC1OCCO1)c1ccc(Cl)cc1,inactive,inactive,inactive,inactive,inactive,inactive,inactive,inactive,inactive,inactive,inactive,inactive,inactive,inactive,inactive,inactive,,inactive,,
CCCCC(CC)CNC(=O)CC(C)OC(=O)CCC(=O)O (stereo not given),inactive,inactive,inactive,inactive,26.8 µM (active),inactive,inactive,inactive,inactive,,,inactive,inactive,inactive,inactive,,inactive,inactive,inactive,
CC(=O)c1ccc(OCC(=O)N2CCCCC2)cc1,inactive,inactive,inactive,inactive,inactive,inactive,inactive,inactive,13.3 µM (active),inactive,,inactive,inactive,inactive,,,,inactive,,
CC(C)(c1ccc(Oc2ccc3c(c2)C(=O)OC3=O)cc1)c1ccc(Oc2ccc3c(c2)C(=O)OC3=O)cc1,inactive,inactive,inactive,inactive,inactive,inactive,inactive,inactive,inactive,,inactive,inactive,inactive,,inactive,inactive,inactive,inactive,,
Nc1ccc(C(=O)OCC(O)CO)cc1 (stereo not given),inactive,inactive,inactive,inactive,inactive,inactive,inactive,inactive,,inactive,,inactive,inactive,inactive,inactive,inactive,inactive,inactive,,
CCOC(=O)C(C)(C)C,inactive,inactive,inactive,inactive,inactive,inactive,inactive,,inactive,inactive,inactive,inactive,inactive,inactive,inactive,inactive,inactive,inactive,,
O=C(c1ccc2c(c1)C(=O)OC2=O)c1ccc2c(c1)C(=O)OC2=O,inactive,inactive,inactive,inactive,inactive,inactive,inactive,,inactive,inactive,inactive,inactive,inactive,inactive,inactive,inactive,inactive,inactive,,
CCCCCCCC[Si](OCC)(OCC)OCC,inactive,inactive,inactive,inactive,inactive,inactive,inactive,,inactive,inactive,inactive,inactive,inactive,inactive,inactive,inactive,inactive,inactive,,
C=C(C)C(=O)OC1CC(C)CC(C)(C)C1 (stereo not given),inactive,inactive,inactive,inactive,inactive,inactive,inactive,,inactive,inactive,inactive,inactive,inactive,inactive,inactive,inactive,inactive,inactive,,
CCS(=O)(=O)CCn1c([N+](=O)[O-])cnc1C,inactive,inactive,inactive,inactive,inactive,inactive,inactive,,inactive,inactive,inactive,inactive,inactive,inactive,,,inactive,inactive,,inactive
C[C@H](CCC(=O)NCC(=O)O)[C@H]1CC[C@H]2[C@@H]3[C@H](O)C[C@@H]4C[C@H](O)CC[C@]4(C)[C@H]3C[C@H](O)[C@]12C,13.4 µM (active),inactive,inactive,inactive,inactive,inactive,inactive,,inactive,inactive,inactive,inactive,inactive,inactive,inactive,inactive,inactive,inactive,,
C=C(C)C(=O)OCCCCCCOC(=O)C(=C)C,inactive,inactive,inactive,inactive,inactive,inactive,inactive,,inactive,inactive,inactive,inactive,inactive,inactive,,,,inactive,,
CN(C)CCCNCCC#N,inactive,inactive,inactive,inactive,inactive,inactive,inactive,,inactive,inactive,inactive,inactive,,inactive,inactive,inactive,inactive,inactive,,
CCCCCCCC/C=C\CCCCCCCC(=O)OC[C@@H](O)[C@H]1OC[C@H](O)[C@H]1O,inactive,inactive,inactive,inactive,inactive,inactive,inactive,,inactive,inactive,inactive,inactive,,inactive,inactive,inactive,inactive,inactive,,
CC(C)CCC(=O)CCC(C)C,inactive,inactive,inactive,inactive,inactive,inactive,inactive,,inactive,inactive,inactive,inactive,,inactive,inactive,inactive,inactive,inactive,,
CCc1nccnc1C,inactive,inactive,inactive,inactive,inactive,inactive,inactive,inactive,,,inactive,,inactive,inactive,inactive,inactive,inactive,inactive,,
